High-throughput results deposited in PubChem by National Center for Advancing Translational Sciences (NCATS).
Compounds with a hit are over-represented: about 2.2% of the library has one in this group of screens.
FUS suppressor – qHTS for Suppressors of FUS Proteinopathy: Primary screen using FUS-linked yeast assay. 390,000 compounds, 0.24% hits. Potency, µM (titrated, usually from 76.6 µM), usual class: activators. S. cerevisiae FUS-expressing, growth rescue, OD600, 24 h;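 also: plate controls were DMSO vehicle for no effect and reference control for full effect; nearly all actives have a fitted effect of over 55% in size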
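Cultures pregrown in 2.5% raffinose medium are shifted to minimal medium containing 2% galactose to express toxic FUS. Compounds are tested at several concentrations. After 24hr at 30C, growth is quantified at 600 nm absorbance.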
Mito fusion act – qHTS Assay for Small Molecule Inhibitors of Mitochondrial Division or Activators of Mitochondrial Fusion | S. cerevisiae fusion-defective mutant growth rescue, CellTiterGlo 48 h | Potency, µM (titrated, usually from 46.1 µM), for the others: at the top dose growth rescue (activation), usual class: activators | 320,000 compounds, 0.23% hits; also: % of control where 0% means no effect; nearly all actives have a fitted effect of over 45% in size
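Compounds are tested for their ability to restore growth of mitochondrial fusion-defective yeast strains at non-permissive 37C in YPEG medium over 48 hours. Viability is quantified by luciferase luminescence.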
ERG Ets-DNA blk – qHTS for Small Molecule Inhibitors of the ERG Ets/DNA interaction; Potency, µM (titrated, usually from 76.9 µM), without a hit: at the highest dose FP activity, negative = inhibition, actives largely listed as inhibitors; fluorescence polarization, His-ERG Ets domain / labelled DNA; Transcriptional regulator ERG (Homo sapiens), P11308; 370,000 compounds, 0.028% hits; active = well fitted inhibition curve with a large enough effect in the polarisation, with a control signal flat; inconclusive = small, poorly fitted or top-dose-only effect, or effect the other way, or a change in a side signal; inactive = no such curve, though single readings can be large or run the other way; the % refers to the polarisation;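 also: polarization taken with two DNA probes labelled with fluorescein and Texas red; % of control where 0% means no effect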
Target sequence (P11308 whole entry, looked up, the tested form may be a part): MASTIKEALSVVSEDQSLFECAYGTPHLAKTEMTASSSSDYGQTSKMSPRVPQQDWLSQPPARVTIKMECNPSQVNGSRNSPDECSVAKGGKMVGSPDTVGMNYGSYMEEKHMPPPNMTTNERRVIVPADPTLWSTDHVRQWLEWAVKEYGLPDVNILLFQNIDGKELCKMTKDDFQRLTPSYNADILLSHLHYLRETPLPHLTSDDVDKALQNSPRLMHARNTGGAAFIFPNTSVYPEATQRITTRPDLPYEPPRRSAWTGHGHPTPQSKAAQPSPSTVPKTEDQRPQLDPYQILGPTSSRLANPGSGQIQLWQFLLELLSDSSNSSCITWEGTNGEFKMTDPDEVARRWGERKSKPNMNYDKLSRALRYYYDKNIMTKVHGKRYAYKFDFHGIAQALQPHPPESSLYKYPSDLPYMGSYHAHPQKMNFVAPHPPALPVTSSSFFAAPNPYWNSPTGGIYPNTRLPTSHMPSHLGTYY
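His-tagged ERG Ets domain (1 uM in the protein solution; 300mM KCl, 50mM Tris-HCl, 1mM EDTA, 1mM DTT, pH 7.5) received compound, then a probe mix of 5 nM fluorescein-DNA and 100nM Texas-615-DNA. Fluorescence polarization was read for both dyes.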
Abeta rescue – qHTS for compounds that reverse cellular toxicity of Amyloid beta (A-beta) peptide in yeast: Primary Screen; yeast expressing A-beta42, growth rescue, OD600, 48 h; response scale: 0% DMSO, 100% iron-clioquinol control; 410,000 compounds, 0.063% hits; Potency, µM (doses to about 46.1 µM), usual class: activators; also: nearly all actives have a fitted effect of over 55% in size
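Yeast A-beta toxicity model in growth medium with pinned compounds, 48 h at 30 C; growth read as absorbance at 600 nm. Normalized to FeCl3/clioquinol equimolar mix (positive) and DMSO (negative).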
TDP-43 yeast inh – qHTS of TDP-43 Inhibitors | TDP-43 expressing yeast growth rescue, BacTiter-Glo, 24 h | Potency, µM (top dose mostly 46.1 µM), for inactives: at the highest dose growth rescue (activation), most hits filed as activators | 410,000 compounds, 1.8% hits | AID 652104, 2013; also: % of control where 0% means no effect; nearly all actives have a fitted effect of over 50% in size
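Growth rescue of TDP-43-toxic yeast measured as ATP luminescence (BacTiter-Glo). Cells grown to mid-log in raffinose, induced in galactose at OD600=0.02, exposed to compound 24 hr at 30 deg C.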
aSyn rescue – qHTS of alpha-syn Inhibitors. 370,000 compounds, 0.14% hits. Potency, µM (doses to about 46.1 µM), for inactives: top-dose growth rescue (activation), most hits filed as activators. Yeast expressing alpha-synuclein, growth rescue, BacTiter-Glo, 24 h; also: % of control where 0% means no effect; nearly all actives have a fitted effect of over 65% in size
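Galactose-induced alpha-syn yeast (OD600=0.02, raffinose-pregrown) + pinned cpd, 24 hr, 30 deg C; growth by BacTiter-Glo luminescence. Growth restoration scores as activation.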
* marks the source's active call; other numbers are inactive results; i = inactive; u = inconclusive; x = no result shown. Unless noted, calls follow the shape of the dose curve; as a rule, active = well fitted curve in the direction sought with a large enough effect; inconclusive = small, poorly fitted or top-dose-only effect, or another doubt; inactive = no such curve, though single readings can be large; an effect the other way counts as inactive or inconclusive. Potency is read from the fitted curve at half-maximal effect.

SMILES	FUS suppressor	Mito fusion act	ERG Ets-DNA blk	Abeta rescue	TDP-43 yeast inh	aSyn rescue
CC(C)(CC(=O)O)Cc1nc(-c2ccc(Cl)cc2)no1	i	0%	-3%	i	32µM*	-3%
COc1ccc(/C=N/NC(=O)c2ccc(NC(C)=O)cc2)cc1COc1ccc(F)cc1F	25µM*	-6%	9%	i	9%	-4%
O=C(CN1CCc2onc(-c3ccc(-n4cc(-c5ccccc5)nn4)cc3)c2C1=O)N1CCOCC1	i	x	x	x	x	x
CN(C(=O)CC(=O)Nc1ccc2nc3n(c(=O)c2c1)CCCCC3)c1ccccc1F	i	x	-4%	i	-10%	x
CCOc1ccc(C(=O)NC(=S)N(Cc2ccccc2)Cc2ccccc2)cc1	i	0%	0%	i	-5%	-5%
C[C@H]1COc2c3ccc(I)cc3nn21	i	x	x	x	x	x
CCCCS/C(=C(/C#N)C(N)=O)c1cc2c([nH]1)CCCC2	i	13µM*	2%	i	u	10%
CCCOc1ccc(-c2nonc2NC(=O)c2oc3ccc(Cl)cc3c2C)cc1OCCC	i	x	4%	i	19%	x
C[C@@H]1CCCCO[C@H](CN(C)C(=O)Nc2ccc3c(c2)OCO3)[C@H](C)CN([C@@H](C)CO)C(=O)c2cc(NS(=O)(=O)c3ccc(Cl)cc3)ccc2O1	u	x	x	i	u	1%
COc1cccc(CNC(=O)CSc2c3c(nc4ccc(Cl)cc24)CCCC3)c1OC	i	x	6%	i	u	x
O=C(c1ccc(F)cc1F)N1CCN(c2ncccn2)CC1	i	2%	-10%	i	-4%	0%
C[C@H]1[C@@H](NC(=O)C2CCC2)CC[C@@]23CCCN2C(=O)CCC[C@@H]13	i	x	x	x	x	x
CC(=O)CSc1ncnc2sc3c(c12)CCC3	i	-2%	11%	i	25µM*	u
CCCC1CCC2(CC1)CCC2OC(=S)Nc1ccccc1C(F)(F)F (configuration not stated)	i	x	x	x	x	x
CCCNC(=O)c1ccc2c(c1)N=C(C)c1c(C)ccc(C)c1S2	i	x	2%	i	u	21%
CCCNC(=O)c1ccc(COc2ccc(C)cc2)o1	i	3%	-8%	i	15%	-5%
Cc1nc(Oc2ccccc2)c2ccsc2n1	i	3%	-6%	i	13µM*	6%
Nc1ncnc(Oc2cccc(C(F)(F)F)c2)c1[N+](=O)[O-]	i	1%	7%	i	13µM*	-3%
Cc1cccc2c1[nH]c1nc(N/N=C\c3ccco3)nnc12	x	-3%	x	x	x	x
COc1ccc(NC(=O)c2sc3nc(N4CCCC4)c4c(c3c2N)CC(C)(C)OC4)cc1	i	13µM*	0%	i	u	-1%
CCC(C(=O)c1ccc2ncccc2c1)c1ccccc1 (configuration not stated)	i	u	3%	i	14µM*	8%
Cc1cccc(NC(=O)C2C(c3ccccc3)C2(Cl)Cl)c1 (configuration not stated)	i	u	14%	i	22µM*	-37%
O=C1N[C@@H](Cc2c[nH]c3ccccc23)COC(=O)[C@@H](Cc2ccc(F)cc2)C/C=C\C[C@H]1CC(=O)N(CCO)Cc1ccccc1	u	x	5%	i	4%	1%
CCOc1ccc(-c2[nH]ncc2Oc2ccccc2OCC)c(O)c1	i	12%	10%	i	18µM*	u
C[C@@H]1CCCCO[C@H](CN(C)Cc2ccc(Cl)c(Cl)c2)[C@H](C)CN([C@@H](C)CO)C(=O)c2cc(NC(=O)Nc3ccc(F)cc3)ccc2O1	35µM*	x	x	i	0%	-6%
CCC(C)C(NC(=O)C1CCC(C)CC1)C(=O)NCc1cccnc1 (configuration not stated)	i	-1%	3%	i	19%	2%
